Assay results: the supplement of paper PMC8728848
Shown is part of a subset that was picked to be rich in the strongest signals.

What was measured:
Test in all cases: glycan array binding signal (z-score within array); higher = stronger binding
Settings in all cases: glycan notation: IUPAC condensed, linker removed
[1] = target: Gal(b1-4)GlcNAc(b1-3)Gal(b1-4)GlcNAc(b1-2)Man(a1-3)[Gal(b1-4)GlcNAc(b1-3)Gal(b1-4)GlcNAc(b1-2)Man(a1-6)]Man(b1-4)GlcNAc(b1-4)GlcNAc
In short: (§1)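 Negative Z-scores can be read as non-binding. The Z-score is calculated within each array and then averaged across arrays of one protein sequence at different concentrations or buffers and across linkers. Arrays, 3228 in all, were curated from the Consortium for Functional Glycomics database and kept only where the protein sequence was available.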

[2] = target: Gal(b1-4)GlcNAc(b1-3)Gal(b1-4)GlcNAc(b1-2)[Gal(b1-4)GlcNAc(b1-3)Gal(b1-4)GlcNAc(b1-6)]Man(a1-6)[Gal(b1-4)GlcNAc(b1-3)Gal(b1-4)GlcNAc(b1-2)Man(a1-3)]Man(b1-4)GlcNAc(b1-4)[Fuc(a1-6)]GlcNAc
In short: as §1

[3] = target: Gal(b1-4)GlcNAc(b1-3)Gal(b1-4)GlcNAc(b1-3)Gal(b1-4)GlcNAc(b1-3)Gal(b1-4)GlcNAc(b1-3)Gal(b1-4)GlcNAc(b1-2)Man(a1-3)[Gal(b1-4)GlcNAc(b1-3)Gal(b1-4)GlcNAc(b1-3)Gal(b1-4)GlcNAc(b1-3)Gal(b1-4)GlcNAc(b1-3)Gal(b1-4)GlcNAc(b1-2)Man(a1-6)]Man(b1-4)GlcNAc(b1-4)GlcNAc
In short: as §1

[4] = target: Gal(b1-4)GlcNAc(b1-3)[Gal(b1-4)GlcNAc(b1-6)]Gal(b1-4)GlcNAc
In short: as §1

Gal(b1-6)Gal = target: Gal(b1-6)Gal
In short: as §1

Gal6P(b1-4)GlcNAc = target: Gal6P(b1-4)GlcNAc
In short: as §1

Gal6S(b1-4)Glc = target: Gal6S(b1-4)Glc
In short: as §1

Gal6S(b1-4)Glc6S = target: Gal6S(b1-4)Glc6S
In short: as §1

[5] = target: GalNAc(b1-3)Gal(a1-6)Gal(b1-4)Glc
In short: as §1

[6] = target: GalNAc(b1-4)GlcNAc(b1-2)Man(a1-3)[GalNAc(b1-4)GlcNAc(b1-2)Man(a1-6)]Man(b1-4)GlcNAc(b1-4)GlcNAc
In short: as §1

GalNAc(b1-4)GlcNAc6S = target: GalNAc(b1-4)GlcNAc6S
In short: as §1

[7] = target: Glc(a1-4)Glc(a1-4)Glc(a1-4)Glc
In short: as §1

Glc(b1-6)Glc = target: Glc(b1-6)Glc
In short: as §1

[8] = target: GlcNAc(a1-4)Gal(b1-4)GlcNAc(b1-3)Gal(b1-4)GlcNAc
In short: as §1

[9] = target: GlcNAc(b1-2)[GlcNAc(b1-6)]Man(a1-6)[GlcNAc(b1-2)Man(a1-3)]Man(b1-4)GlcNAc(b1-4)GlcNAc
In short: as §1

[10] = target: GlcNAc(b1-3)Gal(b1-4)GlcNAc(b1-3)Gal(b1-4)GlcNAc(b1-2)Man(a1-3)[GlcNAc(b1-3)Gal(b1-4)GlcNAc(b1-3)Gal(b1-4)GlcNAc(b1-2)Man(a1-6)]Man(b1-4)GlcNAc(b1-4)GlcNAc
In short: as §1

[11] = target: GlcNAc(b1-3)Gal(b1-4)GlcNAc(b1-3)Gal(b1-4)GlcNAc(b1-2)Man(a1-3)[GlcNAc(b1-3)Gal(b1-4)GlcNAc(b1-3)Gal(b1-4)GlcNAc(b1-2)Man(a1-6)]Man(b1-4)GlcNAc(b1-4)[Fuc(a1-6)]GlcNAc
In short: as §1

[12] = target: GlcNAc(b1-3)Gal(b1-4)GlcNAc(b1-3)Gal(b1-4)GlcNAc(b1-3)Gal(b1-4)GlcNAc(b1-2)Man(a1-3)[GlcNAc(b1-3)Gal(b1-4)GlcNAc(b1-3)Gal(b1-4)GlcNAc(b1-3)Gal(b1-4)GlcNAc(b1-2)Man(a1-6)]Man(b1-4)GlcNAc(b1-4)[Fuc(a1-6)]GlcNAc
In short: as §1

[13] = target: GlcNAc(b1-4)Gal(b1-4)GlcNAc
In short: as §1

[14] = target: GlcNAc(b1-4)GlcNAc(b1-4)GlcNAc(b1-4)GlcNAc(b1-4)GlcNAc(b1-4)GlcNAc
In short: as §1

[15] = target: GlcNAc(b1-4)[GlcNAc(b1-6)]GalNAc
In short: as §1

Man(a1-2)Man(a1-3)Man = target: Man(a1-2)Man(a1-3)Man
In short: as §1

[16] = target: Man(a1-2)Man(a1-3)[Man(a1-2)Man(a1-6)]Man(a1-6)[Man(a1-2)Man(a1-2)Man(a1-3)]Man(b1-4)GlcNAc(b1-4)GlcNAc
In short: as §1

Man(a1-6)Man = target: Man(a1-6)Man
In short: as §1

Man(b1-4)GlcNAc = target: Man(b1-4)GlcNAc
In short: as §1

[17] = target: Neu5Ac(a2-3)Gal(b1-3)[GlcNAc(b1-6)]GalNAc
In short: as §1

[18] = target: Neu5Ac(a2-3)Gal(b1-4)[Fuc(a1-3)]GlcNAc(b1-6)[Neu5Ac(a2-3)Gal(b1-3)]GalNAc
In short: as §1

Neu5Ac(a2-6)Gal = target: Neu5Ac(a2-6)Gal
In short: as §1

[19] = target: Neu5Ac(a2-6)Gal(b1-3)GlcNAc(b1-3)[Gal(b1-4)GlcNAc(b1-6)]Gal(b1-4)Glc
In short: as §1

[20] = target: Neu5Ac(a2-6)Gal(b1-4)GlcNAc(b1-3)Gal(b1-4)GlcNAc(b1-3)Gal(b1-4)GlcNAc
In short: as §1

B1: SBD-G4S3-Fc (protein)
chain: MASIPSSASVQLDSYNYDGSTFSGKIYVKNIAYSKKVTVVYADGSDNWNNNGNIIAASFSGPISGSNYEYWTFSASVKGIKEFYIKYEVSGKTYYDNNNSANYQVSTGGGGSGGGGSGGGGSEFVPRDCGCKPCICTVPEVSSVFIFPPKPKDVLTITLTPKVTCVVVDISKDDPEVQFSWFVDDVEVHTAQTQPREEQFNSTFRSVSELPIMHQDWLNGKEFKCRVNSAAFPAPIEKTISKTKGRPKAPQVYTIPPPKEQMAKDKVSLTCMITDFFPEDITVEWQWNGQPAENYKNTQPIMDTDGSYFVYSKLNVQKSNWEAGNTFTCSVLHEGLHNHHTEKSLSHSPGAA
glycan array binding signal (z-score) [1]: 8.04
glycan array binding signal (z-score) [2]: 0.249
glycan array binding signal (z-score) [3]: 1.16
glycan array binding signal (z-score) [4]: -0.023
glycan array binding signal (z-score) (Gal(b1-6)Gal): -0.372
glycan array binding signal (z-score) (Gal6P(b1-4)GlcNAc): -0.45
glycan array binding signal (z-score) (Gal6S(b1-4)Glc): 0.105
glycan array binding signal (z-score) (Gal6S(b1-4)Glc6S): 0.402
glycan array binding signal (z-score) [5]: -0.468
glycan array binding signal (z-score) [6]: -0.087
glycan array binding signal (z-score) (GalNAc(b1-4)GlcNAc6S): -0.208
glycan array binding signal (z-score) [7]: 12.1
glycan array binding signal (z-score) (Glc(b1-6)Glc): 0.309
glycan array binding signal (z-score) [8]: -0.415
glycan array binding signal (z-score) [9]: -0.075
glycan array binding signal (z-score) [10]: 3.18
glycan array binding signal (z-score) [11]: 1.28
glycan array binding signal (z-score) [12]: 1.91
glycan array binding signal (z-score) [13]: -0.117
glycan array binding signal (z-score) [14]: -0.372
glycan array binding signal (z-score) [15]: 0.069
glycan array binding signal (z-score) (Man(a1-2)Man(a1-3)Man): -0.16
glycan array binding signal (z-score) [16]: -0.404
glycan array binding signal (z-score) (Man(a1-6)Man): -0.195
glycan array binding signal (z-score) (Man(b1-4)GlcNAc): -0.231
glycan array binding signal (z-score) [17]: -0.317
glycan array binding signal (z-score) [18]: -0.117
glycan array binding signal (z-score) (Neu5Ac(a2-6)Gal): -0.041
glycan array binding signal (z-score) [19]: -0.05
glycan array binding signal (z-score) [20]: 0.075
